Screening data (PubChem BioAssay)
MRP-1 activ: activates MRP-1 | viability increase, % at 10 µM | H69AR cells + doxorubicin, viability rescue, CellTiter-Glo | 0.61% of 140,000 active;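 active means viability gain under doxorubicin at or above a set limit, the compound median plus 3 SD, cut at about 4.7% in these data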;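 further: MRP-1 overexpressing cells given doxorubicin 25 µM after compound pretreatment; 18-22 h compound pretreatment then 72 h with doxorubicin before readout; 0% = doxorubicin-only wells and 100% = vehicle-treated cells without doxorubicin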
ERb SRC1 inh: blocks coactivator binding to human estrogen receptor beta; TR-FRET ER-beta LBD / SRC1-Cy5 peptide binding; receptor agonist-loaded with 1 µM estradiol; Q92731; 1.3% of 86,000 active; inhibition, % at 25.6 µM;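 active means compounds whose percent inhibition of the receptor-coactivator binding signal exceeds about 50% in the single-dose screen, limit read from the data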;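 further: 0% = receptor plus peptide wells without compound and 100% = peptide-only wells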
ERa SRC1 pot: enhances coactivator binding to human estrogen receptor alpha. P03372. TR-FRET ERalpha-LBD/SRC-Cy5 coactivator binding, 2 h; 100 = basal binding, no effect. coactivator binding (% of control), % at 25.6 µM. 1.3% of 86,000 active. AID 639; in the data active means activity above about 200%;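 further: binding measured in presence of low estradiol as agonist stimulus; 0% = peptide alone without receptor and 100% = receptor with peptide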
Target sequence (P03372 whole entry, looked up, the tested form may be a part): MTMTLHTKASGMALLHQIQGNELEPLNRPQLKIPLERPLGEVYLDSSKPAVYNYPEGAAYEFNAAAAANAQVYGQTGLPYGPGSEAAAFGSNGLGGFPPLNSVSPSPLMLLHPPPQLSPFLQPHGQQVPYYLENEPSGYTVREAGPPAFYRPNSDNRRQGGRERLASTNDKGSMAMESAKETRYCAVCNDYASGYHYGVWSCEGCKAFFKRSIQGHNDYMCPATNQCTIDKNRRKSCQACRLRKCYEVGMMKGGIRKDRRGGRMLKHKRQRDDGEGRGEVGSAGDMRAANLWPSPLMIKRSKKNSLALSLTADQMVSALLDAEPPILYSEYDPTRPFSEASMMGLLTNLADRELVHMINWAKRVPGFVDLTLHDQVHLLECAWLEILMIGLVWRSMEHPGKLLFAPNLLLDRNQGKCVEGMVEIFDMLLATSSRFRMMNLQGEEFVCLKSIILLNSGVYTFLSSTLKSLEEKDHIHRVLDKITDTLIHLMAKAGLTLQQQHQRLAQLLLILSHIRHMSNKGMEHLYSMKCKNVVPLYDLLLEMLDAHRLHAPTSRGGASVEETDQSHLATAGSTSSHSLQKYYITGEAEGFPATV
MRP reversal: reverses drug resistance mediated by MRP | H69AR cells + 2 uM doxorubicin, CellTiter-Glo, 72 h | differential viability (reversal), % at 10 µM | 0.04% of 85,000 active;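 active means viability drop by adding the cancer drug above about 55%, with treated viability meeting a 40% cutoff, limit read from the data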;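 further: viability without doxorubicin minus viability with 2 µM doxorubicin for each compound; larger differential means the compound sensitizes cells more to doxorubicin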
ERa SRC1 inh: ER-alpha (human) coactivator binding inhibition; TR-FRET ER-alpha LBD / SRC-1 peptide, estradiol-bound; inhibition, % at 25.6 µM; 1.7% of 86,000 active; in the data active means inhibition above about 50%;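 further: 0% = receptor plus peptide control and 100% = peptide only without receptor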
Smad3 FoxH1 inh: Smad3 (human) transcription factor binding inhibition. TR-FRET Smad3/Dy647-FoxH1 peptide binding, europium anti-His. P84022. inhibition, % at 25 µM. 0.29% of 88,000 active;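 active means compounds that reduce the energy-transfer binding signal between the protein and its labelled peptide by more than half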;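 further: 0% = Smad3 plus labelled peptide maximal FRET and 100% = peptide-only background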
The depositor's hits bear a star; . = no result shown; + = active, no number; [ ] = another dose, or the depositor's remark. Compounds with a hit are over-represented: about 2.9% of the library has one in this group of screens.

SMILES	MRP-1 activ	ERb SRC1 inh	ERa SRC1 pot	MRP reversal	ERa SRC1 inh	Smad3 FoxH1 inh
CC(=O)[C@H]1CC[C@@H]2[C@]1(C)CC=C1[C@@]23C=C[C@@]2(C[C@H](O)CC[C@@]12C)[C@H](C(=O)O)[C@@H]3C(=O)O	.	.	.	.	.	35.9
CC(C)C(=O)Nc1ccc(C(=O)NC2CCSC2=O)cc1 (centres undefined)	-2.8	7.7	204.2*	-21.9	14.6	3.0
Clc1ccc(CSc2ncnc3c2ncn3[C@@H]2CCCCO2)cc1	.	.	.	.	.	-0.1
Cc1nn(Cc2ccccc2)c(C)c1NC(=O)CSc1nnc(-c2cc(Cl)ccc2O)n1C	-1.0	47.2	57.6	-17.7	53.1*	1.4
Cc1cnn(-c2cc(Oc3ccccc3)ncn2)c1	4.8*	3.2	87.2	4.2	-7.6	-1.9
Cc1noc(/C=C/N(C)C)c1S(=O)(=O)N1CCCC(C(=O)NCc2cccs2)C1 (centres undefined)	10.1*	-2.2	101.3	2.6	-0.8	-2.3
COc1ccc(Cn2c(-c3ccco3)nc3oc4cc(OC)ccc4c(=O)c3c2=O)cc1	-5.0	53.8*[fluorescence artefact?]	570.8*[fluorescence artefact?]	-3.5	49.5	-83.9
O=C(CSc1nnnn1-c1ccc2c(c1)OCCO2)OC1CCCCC1	-0.6	-1.3	212.5*	4.7	-7.5	9.1
Cc1ccc(C(=N)c2ccccc2Cc2cccc3ccccc23)c2ccccc12	.	.	.	.	.	46.2
N#Cc1c(N)sc2c1CCCCCC2	-0.1	0.9	73.4	11.1	-7.8	-2.9
COc1cc2c(cc1O)[C@@H](c1cc(O)c(O)c(OC)c1)[C@](O)(C(=O)O)[C@@H](CO)[C@@H]2O	.	.	.	.	.	-0.1
COc1ccccc1NC(=O)c1sc2nc(-c3ccco3)ccc2c1N	8.3*	46.5	16.6	-13.3	45.0	11.1
Cc1cc(C)c(C#N)c(SCc2cc3c(cc2Cl)OCO3)n1	-1.3	58.2*[fluorescence artefact?]	189.3	-4.2	56.0*[fluorescence artefact?]	-3.8
COc1ccc(NC(=O)CSc2nnc(CNC(=O)COc3ccc(Cl)cc3)o2)c(OC)c1	4.4	-1.2	104.8	16.0	-1.4	-2.2
Cc1ccc(NC(=O)CSc2nc(O)cc(=O)n2C)cc1	8.5*	-2.9	90.8	-9.4	-10.2	-4.5
O=C(O)[C@H]1CCCN1Cc1c[nH]c2ccccc12	.	.	.	.	.	-1.9
O=C(CSc1ncn[nH]1)Nc1ccccc1C(=O)O	-2.1	-3.6	127.3	-10.4	-0.4	8.2
CCn1c(SCC(=O)N2CCOCC2)nc2sc3c(c2c1=O)CCCC3	-0.8	-0.4	108.6	-32.3	8.3	2.7
CCCOc1ccc(-c2nnc(-c3cccs3)o2)cc1	-2.5	17.1	215.3*[fluorescence artefact?]	-7.1	14.8	-75.7
COc1ccc(N2CCN(c3nc4c(c(=O)n(C)c(=O)n4C)n3Cc3ccccc3)CC2)cc1	-2.7	3.1	91.6	25.3	-24.4	2.6
COc1cccc(Cn2c(NCc3ccco3)nc3c2c(=O)n(C)c(=O)n3C)c1	0.1	-0.1	92.7	4.6	-5.1	7.0
COC(=O)CCCC(=O)O	.	.	.	.	.	-12.4
COc1cc(C(=S)N2CCCC2)cc(OC)c1O	0.3	-10.5	81.0	-1.7	63.4*[fluorescence artefact?]	-7.8
O=C(Nc1ccc(N2CCCC2)c(Cl)c1)c1ccco1	4.9*	9.2	88.4	8.9	-5.8	-16.5
Cc1ccc(CNC(=O)C(=O)NCC(c2ccco2)N2CCOCC2)cc1 (centres undefined)	1.5	.	.	.	.	.
SMILES	MRP-1 activ	ERb SRC1 inh	ERa SRC1 pot	MRP reversal	ERa SRC1 inh	Smad3 FoxH1 inh
COc1ccc(SCc2noc(C(=O)NC(C)C)c2C(=O)O)cc1	-0.8	.	.	.	.	.
O=C(Nc1cccnc1)c1cc(-c2cccs2)on1	-1.3	3.6	115.3	12.8	7.9	0.8
O=C1c2ccsc2SCCN1Cc1c(Cl)cccc1Cl	7.0*	-13.3	107.7	8.9	1.1	6.9
c1ccc2c[n+](Cc3ccnc4ccccc34)ccc2c1	.	.	.	.	.	101.1*
C=CCNC(=O)c1c2c(nc3ccccc13)-c1ccccc1CC2	-1.0	.	.	.	.	.
Cc1cc(C(C)(C)C)cc(CNC2CCCCC2)c1O	.	.	.	.	.	1.6
Cc1cccc2cc(C#N)c(N3CCN(C)CC3)nc12	-4.0	6.7	113.2	2.4	1.8	13.5
CCOC(=O)C1C(=O)Nc2nc3ccccc3n2C1C(C)C (centres undefined)	-2.1	-13.3	104.8	8.6	-18.3	-1.8
O=C(NCCc1ccccc1)c1cc2ncc(Br)cn2n1	-1.8	77.3*[fluorescence artefact?]	40.6	6.3	76.5*[fluorescence artefact?]	19.4
CC1=C(C(=O)Nc2ccccc2)C(c2ccc(C)o2)N2C(=O)CSC2=N1 (centres undefined)	11.2*	-5.2	101.0	-3.5	-26.9	-1.2
CC(=O)Nc1nc(NC(C)=O)c2[nH]c(CO)nc2n1	.	.	.	.	.	9.9
CCOC(=O)c1sc2nc(CC(=O)OC)nc(NCCN(CC)CC)c2c1C	-1.8	11.4	109.0	-10.2	-0.9	-8.2
CCc1nc2oc3cc(OC)ccc3c(=O)c2c(=O)n1Cc1ccco1	-3.0	58.6*	78.2	7.5	37.3	3.3
Cc1cccc(NC(=O)c2c(O)c3cccc4c3n(c2=O)CC4)c1	.	28.0	216.6*[fluorescence artefact?]	3.0	34.1	26.1
Cc1ccc(NC(=O)CCSc2nnnn2-c2ccc3c(c2)OCO3)cc1C	6.2*	-6.5	100.2	14.1	-5.7	13.1
O=C1NC(=O)C2(COC(c3ccncc3)OC2)S1 (centres undefined)	0.7	.	.	.	.	.
Cc1ccc2cc(C#N)c(N3CCCN(S(=O)(=O)c4ccc(F)cc4)CC3)nc2c1	3.0	51.3*[fluorescence artefact?]	349.1*[fluorescence artefact?]	11.5	44.1	11.8
O=C(COC(=O)CCCNC(=O)c1ccc(Cl)cc1)NC1CC1	-2.1	-3.8	134.3	2.1	1.1	5.3
Cc1cc(C(=O)CN2C(=O)c3cccc(N)c3C2=O)c(C)n1Cc1cccs1	-3.1	.	.	.	.	.
CCCC(=O)Nc1cccc(NC(=O)CN2CCN(c3ccccc3OC)CC2)c1	-1.9	-1.4	125.6	-7.0	99.2*[fluorescence artefact?]	-3.4
CCS(=O)(=O)N1Cc2ccccc2CC1C(=O)N1CCN(c2cccc(C)c2C)CC1 (centres undefined)	-0.3	51.2*	60.5	-0.3	80.1*[fluorescence artefact?]	-11.7
COc1ccc(C(=O)c2c(C(F)(F)F)oc3c2C(=O)c2ccccc2C3=O)cc1	-2.6	68.0*	113.5	-22.1	0.5	18.9
COc1ccc(NS(=O)(=O)c2ccc(N)c(C(=O)O)c2)cc1	-0.3	19.1	69.3	-0.1	57.4*[fluorescence artefact?]	41.2
CC[C@](N)(C(=O)O)C(C)C	.	.	.	.	.	-4.9
O=C(NCc1ccccn1)C1CCC(=O)N1C1CCCCC1 (centres undefined)	0.1	-4.3	117.9	11.3	82.3*[fluorescence artefact?]	2.5
SMILES	MRP-1 activ	ERb SRC1 inh	ERa SRC1 pot	MRP reversal	ERa SRC1 inh	Smad3 FoxH1 inh
Cc1ccccc1NC(=O)CSc1nc2c(c(-c3ccco3)c1C#N)CCCC2	-1.3	16.4	290.0*[fluorescence artefact?]	0.5	23.9	7.6
O=C(Nc1cccnc1)c1cc(-c2ccc3c(c2)OCO3)on1	-0.1	17.0	404.8*	8.5	28.7	7.7
C=CCNC(=O)Nc1ccc2oc(C)nc2c1	-1.8	86.4*[fluorescence artefact?]	110.5	18.4	14.9	8.4
Cn1c(=O)c2ncn(CC(=O)Nc3ccc(N4CCOCC4)cc3)c2n(C)c1=O	-0.9	.	.	.	.	.
O=C(CSc1nnc(-c2cccnc2)n1-c1ccccc1)Nc1ccc2c(c1)OCO2	-0.5	57.4*	115.4	-13.0	-6.1	8.7
CC(C)(C)c1ccc(O)c(CN(Cc2cc(C(C)(C)C)ccc2O)c2ccccc2)c1	.	.	.	.	.	42.6
O=C(Nc1ccc(N2CCCCC2)c(C(=O)O)c1)c1ccco1	-0.9	19.1	108.5	-1.8	21.9	-18.6
CCC(C)NC(=O)c1cn(C)c(=O)c2cc(OC)c(OC)cc12 (centres undefined)	-1.4	-8.6	102.9	4.4	25.6	-7.0
